Among the data in PubChem BioAssay are composite z-score and z-score values, retold here.

The source made the active and inactive calls. Unless noted, how the calls were made is not given here.

Experiment [1] deals with Wnt5a (protein binding on small-molecule microarray). Briefly: small molecules binding Wnt5a protein – biophysical, small-molecule microarray, 635/667 nm fluorescence, primary screen (AID 1142).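 Further: fluorescence read at 667 nm with signal to noise per printed feature.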 Particulars: 635 nm fluorescence, higher = more signal.
Experiment [2] can be described thus: ATP-based viability of Huh7 replicon cells – cell-based, CellTiter-Glo luminescence, basal, 48 h, cytotoxicity control for HCV replication inhibitor project, primary screen (AID 1143).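 Further: Huh7 hepatoma cells carrying a hepatitis C replication reporter with no stimulus; test concentration not given here.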 Particulars: higher = more signal, called active from +8 up or from −8 down. Background: In antiviral work, replicon cells carry a viral genome segment that copies itself.
Experiment [3] in a line: Pseudomonas biofilm growth suppression – PAO1 strain, BacTiter-Glo luminescence, LB-PBS, primary screen (AID 1144). Particulars: P. aeruginosa PAO1 biofilm, 12 h, higher = more signal.
A short description of experiment [4]: basal CRE-LacZ reporter activity in PC12 – cell-based, unstimulated, primary screen (AID 1145). Particulars: no forskolin, luminescence, 4.5 h, higher = more signal, called active from +8 up or from −8 down.
A short description of experiment [5]: forskolin-driven CRE-LacZ activity in PC12 – cell-based, CRE-LacZ reporter, forskolin-stimulated, primary screen (AID 1146).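 Further: PC12 cells with 6xCRE LacZ reporter stimulated by forskolin 10 µM; beta-galactosidase reporter signal reflecting CREB driven transcription.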 Particulars: luminescence, 4.5 h, higher = more signal, called active from +8 up or from −8 down.
Experiment [6] has as its target Streptavidin (Streptomyces avidinii) (UniProt P22629). The experiment is described as follows: compounds binding control protein streptavidin – biophysical, small-molecule microarray, 635/667 nm fluorescence, artefact control for SMM compound annotation, primary screen (AID 1147).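 Further: signal reflects streptavidin binding to arrayed compounds as a control protein.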 Particulars: higher = more signal.
The nature of experiment [7]: probe aInhba binding on compound microarray – biochemical, small-molecule microarray, 635/667 nm fluorescence, primary screen (AID 1148).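 Further: score merges 667nm spot fluorescence with signal-to-noise for antibody binding to printed compounds.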 Particulars: higher = more signal.
Experiment [8] concerns the target Torsin-1A (Homo sapiens) (UniProt O14656). The experiment is described as follows: TOR1A wild-type binding on microarray – cell lysate, small-molecule microarray, lysate, 635/667 nm, primary screen (AID 1149). Particulars: COS7 hTOR1A-WT lysate, 635 nm fluorescence, higher = more signal.
Experiment [9] has the same target. Briefly: torsin A mutant lysate binding on microarrays – cell lysate, small-molecule microarray, COS7 lysate, 635/667 nm fluorescence, primary screen (AID 1150).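 Further: score pools 667 nm emission and signal to noise measuring lysate protein binding.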 Particulars: COS7 hTOR1A mutant lysate, 635 nm fluorescence, higher = more signal.
Experiment [10] relates to Sonic hedgehog protein (Shh). The experiment is described as follows: Sonic hedgehog microarray binding compounds – biochemical, small-molecule microarray, 635/667 nm fluorescence, primary screen (AID 1151).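 Further: Shh protein binding to compounds spotted on small-molecule microarray slides; score combines spot fluorescence intensity with signal-to-noise across triplicate slides.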 Particulars: 635 nm fluorescence, higher = more signal.
The nature of experiment [11]: optical density shifts of acrAB sulA E. coli – strain DRC41, OD650, 48 h, E. coli filamentation inducer project, primary screen (AID 1152).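 Further: E. coli MC1000 strain DRC41 lacking acrAB efflux pump and sulA.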 Particulars: higher = more signal, called active from +8 up or from −8 down.
Experiment [12] is described as follows: probe aLefty1 binding on compound microarray – biochemical, small-molecule microarray, 635/667 nm fluorescence, primary screen (AID 1153).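 Further: score merges spot fluorescence with signal-to-noise ratio from the scanned slide images.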 Particulars: higher = more signal.
A short description of experiment [13]: plasmodial surface anion channel blockers, osmotic lysis – cell-based, P. falciparum Indochina, OD700, 1 h, primary screen (AID 1154). Particulars: P. falciparum Indochina infected RBC osmotic lysis, higher = more signal, called active from +8 up or from −8 down.
Experiment [14] is described as follows: plasmodial surface anion channel blockers, osmotic lysis – cell-based, P. falciparum Indochina, OD700, 2 h, primary screen (AID 1155).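 Further: lysis reports solute entry through the parasite surface anion channel PSAC.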 Particulars: P. falciparum Indochina infected erythrocytes, higher = more signal, called active from +8 up or from −8 down.
The nature of experiment [15]: changes in parasitized red cell lysis, either direction – P. falciparum Indochina, OD700, 3 h, PSAC antagonist project, primary screen (AID 1156). Particulars: P. falciparum-infected erythrocytes, osmotic lysis, higher = more signal, called active from +8 up or from −8 down.
The nature of experiment [16]: plasmodial surface anion channel blockers, osmotic lysis – cell-based, P. falciparum Indochina, OD700, 18 h, primary screen (AID 1157). Particulars: P. falciparum Indochina infected erythrocytes, osmotic lysis OD700, 18 h; higher = more signal, called active from +8 up or from −8 down.
Experiment [17] is described as follows: S6 kinase pathway phospho-S6 level changes – cell-based, A549, cytoblot, luminescence, serum-stimulated, primary screen (AID 1158).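 Further: serum-stimulated A549 lung adenocarcinoma cells; signal is phosphorylated S6 detected by cytoblot immunostaining with HRP secondary.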 Particulars: 5 h, higher = more signal.
Experiment [18] concerns the target NADPH oxidase 2 (Homo sapiens) (UniProt P04839). The experiment is described as follows: compounds shifting NOX2 Amplex Red fluorescence – cell-based, HEK293-NOX2, PMA-stimulated, NOX inhibitor project, primary screen (AID 1159). Further: test concentration not given here. Particulars: 45 min, higher = more signal, called active from +8 up or from −8 down.
Experiment [19] addresses NADPH oxidase 4 (Homo sapiens) (UniProt Q9NPH5). Briefly: compounds shifting NOX4 Amplex Red fluorescence – cell-based, HEK293-NOX4, tetracycline-induced, NOX inhibitor project, primary screen (AID 1160). Particulars: HEK293-NOX4, Amplex Red H2O2 fluorescence, 45 min; higher = more signal, called active from +8 up or from −8 down.
For experiment [20], the target named is NADPH oxidase 5 (Homo sapiens) (UniProt Q96PH1). The experiment is described as follows: compounds shifting NOX5 Amplex Red fluorescence – cell-based, HEK293-NOX5, NOX inhibitor project, primary screen (AID 1161). Particulars: HEK293-NOX5, ionomycin, 45 min, higher = more signal.
Chain of NADPH oxidase 5 (Homo sapiens) (Q96PH1 whole entry, looked up): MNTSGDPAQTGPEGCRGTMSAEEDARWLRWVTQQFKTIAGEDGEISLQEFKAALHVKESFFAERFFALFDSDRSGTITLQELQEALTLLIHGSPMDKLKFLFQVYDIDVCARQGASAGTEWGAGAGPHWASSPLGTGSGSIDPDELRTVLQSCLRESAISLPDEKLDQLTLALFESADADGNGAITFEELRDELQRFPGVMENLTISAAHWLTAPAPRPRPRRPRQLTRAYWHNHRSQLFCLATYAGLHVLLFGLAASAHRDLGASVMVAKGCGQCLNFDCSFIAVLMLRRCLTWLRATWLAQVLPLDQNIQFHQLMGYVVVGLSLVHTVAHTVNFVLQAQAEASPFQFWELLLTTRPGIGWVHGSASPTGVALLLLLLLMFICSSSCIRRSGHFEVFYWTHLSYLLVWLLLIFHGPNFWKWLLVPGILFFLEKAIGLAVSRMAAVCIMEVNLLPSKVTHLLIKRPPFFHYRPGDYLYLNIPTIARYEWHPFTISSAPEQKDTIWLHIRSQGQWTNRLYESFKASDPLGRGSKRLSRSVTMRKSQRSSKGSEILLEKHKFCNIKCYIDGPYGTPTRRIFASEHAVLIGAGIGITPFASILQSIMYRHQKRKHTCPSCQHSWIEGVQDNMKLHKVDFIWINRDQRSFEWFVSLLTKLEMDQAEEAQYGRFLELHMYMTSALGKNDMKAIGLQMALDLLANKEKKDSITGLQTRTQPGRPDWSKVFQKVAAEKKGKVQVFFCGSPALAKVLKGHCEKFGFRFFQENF

Chain of NADPH oxidase 4 (Homo sapiens) (Q9NPH5 whole entry, looked up): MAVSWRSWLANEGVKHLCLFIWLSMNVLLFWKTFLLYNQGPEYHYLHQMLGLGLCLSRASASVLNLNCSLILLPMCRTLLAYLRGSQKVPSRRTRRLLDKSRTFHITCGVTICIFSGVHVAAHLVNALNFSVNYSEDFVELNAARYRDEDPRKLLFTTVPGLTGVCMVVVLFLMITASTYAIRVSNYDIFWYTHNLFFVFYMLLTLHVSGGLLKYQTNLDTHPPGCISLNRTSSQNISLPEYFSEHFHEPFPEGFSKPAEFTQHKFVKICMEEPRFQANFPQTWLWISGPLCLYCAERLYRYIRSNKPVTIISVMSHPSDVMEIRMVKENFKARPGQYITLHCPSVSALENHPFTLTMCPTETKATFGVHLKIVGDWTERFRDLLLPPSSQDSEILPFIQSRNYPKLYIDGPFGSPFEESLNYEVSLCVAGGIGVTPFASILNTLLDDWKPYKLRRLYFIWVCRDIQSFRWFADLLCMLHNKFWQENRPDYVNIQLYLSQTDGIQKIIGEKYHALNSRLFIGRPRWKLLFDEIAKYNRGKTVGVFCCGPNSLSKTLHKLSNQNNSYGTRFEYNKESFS
Chain of Streptavidin (Streptomyces avidinii) (P22629 whole entry, looked up): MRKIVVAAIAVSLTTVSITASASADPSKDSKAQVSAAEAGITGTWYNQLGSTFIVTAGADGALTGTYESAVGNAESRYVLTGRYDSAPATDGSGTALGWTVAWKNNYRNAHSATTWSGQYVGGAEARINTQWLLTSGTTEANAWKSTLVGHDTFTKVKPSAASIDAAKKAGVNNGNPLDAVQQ
Chain of Torsin-1A (Homo sapiens) (O14656 whole entry, looked up): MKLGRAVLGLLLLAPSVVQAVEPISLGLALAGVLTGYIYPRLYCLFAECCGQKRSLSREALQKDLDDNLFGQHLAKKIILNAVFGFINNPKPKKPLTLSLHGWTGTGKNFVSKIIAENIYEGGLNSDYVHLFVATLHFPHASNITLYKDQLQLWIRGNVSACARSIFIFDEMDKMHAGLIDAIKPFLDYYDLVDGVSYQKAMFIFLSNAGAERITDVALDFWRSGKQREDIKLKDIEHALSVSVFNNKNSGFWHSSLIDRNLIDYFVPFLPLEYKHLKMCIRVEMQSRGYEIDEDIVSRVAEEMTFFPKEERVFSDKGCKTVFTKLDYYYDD
Chain of NADPH oxidase 2 (Homo sapiens) (P04839 whole entry, looked up): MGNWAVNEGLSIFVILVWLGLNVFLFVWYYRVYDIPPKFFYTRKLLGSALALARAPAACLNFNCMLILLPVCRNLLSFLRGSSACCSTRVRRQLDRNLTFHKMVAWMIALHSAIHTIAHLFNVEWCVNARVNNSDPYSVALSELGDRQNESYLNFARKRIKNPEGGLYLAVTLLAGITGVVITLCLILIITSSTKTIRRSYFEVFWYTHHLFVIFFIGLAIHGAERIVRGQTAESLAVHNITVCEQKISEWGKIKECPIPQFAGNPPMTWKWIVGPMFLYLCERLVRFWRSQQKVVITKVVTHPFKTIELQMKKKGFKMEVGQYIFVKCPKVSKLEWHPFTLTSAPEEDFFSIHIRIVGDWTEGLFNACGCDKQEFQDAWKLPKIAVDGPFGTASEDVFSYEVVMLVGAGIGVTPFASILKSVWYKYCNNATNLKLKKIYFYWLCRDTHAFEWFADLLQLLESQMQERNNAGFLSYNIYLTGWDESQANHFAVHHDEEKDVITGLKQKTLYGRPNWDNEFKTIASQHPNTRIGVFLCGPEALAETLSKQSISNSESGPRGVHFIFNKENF

Turning to `O=C1[C@H]2[C@H]3[C@H](O)[C@H](O)CC(=NO[C@@H]4O[C@H](CO)[C@@H](O)[C@H](O)[C@H]4O)[C@H]3CC[C@H]2C(=O)N1Cc1ccc2c(c1)OCO2`, the composite z-score in experiment [1] was -0.228; in experiment [6], 0.595; in experiment [7], -0.0719; in [8], 0.838; in [9], 0.181; in experiment [10] it was -0.928. The composite z-score in experiment [12] is 0.122. For the same compound, the z-score in experiment [2] was -0.402 (inactive); in experiment [3], 1.58 (inactive); in [4] it was 0.525 (inactive); in experiment [5], -0.576 (inactive); in experiment [11] it was 0.614 (inactive); in experiment [13] it was 15.5 (active). Also, the z-score in experiment [14] is 2.09 (inactive); in [15], 0.0435 (inactive); in [16], 1.04 (inactive); in [17], -0.438; in experiment [18], -2.58 (inactive); in [19], 0.514 (inactive). Also, in experiment [20], the z-score stood at 1.55.

As to `C[C@H](c1ccccc1)N1C(=O)[C@H]2[C@H]3[C@H](O)[C@H](O)CC(=O)[C@@H]3CC[C@H]2C1=O`, the composite z-score was 0.507 in experiment [1]; 0.239 in [6]; -0.0059 in experiment [7]; 0.458 in experiment [8]; 0.208 in experiment [9]; 0.694 in [10]. Moreover, the composite z-score in experiment [12] was determined as 0.173. The z-score in experiment [2] is -1.37 (inactive); in experiment [3], 0.00143 (inactive); in [4] it was -0.885 (inactive); in experiment [5], -0.997 (inactive); in [11] it was -0.228 (inactive); in experiment [13], 0.12 (inactive). Further, the z-score in experiment [14] was 0.321 (inactive); in experiment [15], 0.151 (inactive); in experiment [16], -0.12 (inactive); in [17] it was -0.448; in experiment [18] it was 0.292 (inactive); in experiment [19], -0.112 (inactive). Further, the z-score in experiment [20] is -0.092.

Turning to `CCN1C(=O)[C@H]2[C@H]3[C@H](O)[C@H](O)CC(=NO[C@@H]4O[C@H](CO)[C@@H](O)[C@H](O)[C@H]4O)[C@@H]3CC[C@H]2C1=O`, the composite z-score in experiment [1] was -0.215; in experiment [6], -0.933; in [7] it was -0.249; in experiment [8] it was 1.47; in [9], -0.213; in [10], 0.365. The compound further showed a composite z-score in experiment [12] of -0.183. In addition, the z-score was 0.499 (inactive) in [2]; 0.00567 (inactive) in [3]; -0.925 (inactive) in experiment [4]; -0.951 (inactive) in experiment [5]; 0.0871 (inactive) in [11]; 0.568 (inactive) in experiment [13]. Further, the z-score is 0.283 (inactive) in experiment [14]; -0.846 (inactive) in experiment [15]; -0.0143 (inactive) in experiment [16]; 0.345 in [17]; 0.0968 (inactive) in experiment [18]; 0.303 (inactive) in experiment [19]. The z-score in [20] is -0.0261.

As to `CC(C)C[C@@H]1NC(=O)[C@H]2C[C@@H](C(=O)O)[C@@H](c3ccc(O)cc3)N2C1=O`, the composite z-score in experiment [1] is 0.0112; in [6], 0.0925; in [7], -0.0521; in [8], 0.884; in experiment [9] it was 0.285; in experiment [10], 1.67. For the same compound, the composite z-score in experiment [12] was determined as 0.0455. In addition, the z-score was -0.354 (inactive) in experiment [2]; -0.1 (inactive) in [3]; 0.281 (inactive) in experiment [4]; -0.627 (inactive) in experiment [5]; 0.498 (inactive) in [11]; 5.88 (inactive) in [13]. Further, the z-score in experiment [14] was 1.66 (inactive); in experiment [15], -1.66 (inactive); in experiment [16], 0.448 (inactive); in experiment [17], -0.239; in [18] it was -1.72 (inactive); in experiment [19], -2.25 (inactive). The z-score in experiment [20] is -0.356.
